The panel holds about 79,000 compounds, 15% with a hit somewhere; the sample as a whole holds those more often. Activity calls are given as the source filed them. Cut-off read from the data, not from the text of the source: active = growth inhibition above about 70%; inactive = the rest. Where a SMILES comes first, the peptide text is derived from it. [ ]: non-standard residue; d: D form. ξ: configuration not given here. ξF = NC(Cc1ccccc1)C(=O)O
Columns and labels:
[1] = NCI Yeast Anticancer Drug Screen. Data for the rad50 strain (AID 155);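 note: 0% = growth of vehicle-only cultures of the same strain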; conditions: S. cerevisiae rad50 strain growth inhibition; at 50.0 µM; hits give high values
Outline: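 Genetically altered yeast (DNA repair pathway); compound treatment; growth inhibition vs vehicle ctrl.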

[2] = NCI Yeast Anticancer Drug Screen. Data for the mec2-1 strain (AID 157); conditions: S. cerevisiae mec2-1 strain, at 50.0 µM, hits give high values
Outline: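 Growth inhibition is read against vehicle-treated controls after compound exposure of the mec2-1 yeast strain, which is defective in DNA damage repair or cell cycle control.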

[3] = NCI Yeast Anticancer Drug Screen. Data for the mlh1 rad18 strain (AID 175); conditions: S. cerevisiae mlh1 rad18 strain growth inhibition; at 50.0 µM; hits give high values
Outline: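 Cells of a genetically altered yeast strain, deficient in DNA damage repair, were treated with compound. Their growth was then compared with that of vehicle-treated cultures to give inhibition.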

Measured: growth inhibition

COc1cc(-c2cc(=O)c3c(C)cc(O)cc3o2)cc(OC)c1OC
inactive: [1] -2.1% | [2] -9% | [3] 45.6%

O=C(O)c1cc(N=Nc2ccccc2)ccc1O
inactive: [1] -19.1% | [2] -12.7% | [3] -23.8%

COc1ccc(/C=C(\C#N)c2ccc(Cl)cc2)cc1OC
inactive: [1] -2.05% | [2] -8% | [3] -1.15%

COc1ccc(C(C#N)N2CCCC2)cc1 (configuration not stated)
inactive: [1] -21.9% | [2] -37.9% | [3] -9.75%

CCOC(=O)C(C)Oc1ccccc1[N+](=O)[O-] (configuration not stated)
inactive: [1] -24.6% | [2] -41.2% | [3] -15.8%

CC1(O)CC2CC1C(C(=O)O)C2C(=O)O (configuration not stated)
inactive: [1] -0.85% | [2] -27.6% | [3] -15.1%

Cc1ccc2c(c1)=N/C(=N\c1nc(O)c(O)[nH]1)N=2
inactive: [1] 7.4% | [2] -15.3% | [3] -4.55%

COc1cccc(N2C(=O)CSC2=S)c1
inactive: [1] 32.7% | [2] 7.95% | [3] 46.8%

CCCCCCC(=O)C(CCCC)(C(=O)OCC)C(=O)OCC
inactive: [1] 0.4% | [2] -9.4% | [3] 7.35%

COC(=O)CCNCc1ccccc1
inactive: [1] -7.25% | [2] -41.6% | [3] 10.4%

Nc1nc(N)nc(-c2ccccc2Cl)n1
inactive: [1] 3.65% | [2] -10.8% | [3] 32.2%

Cn1/c(=N\N=C\C(=O)O)sc2ccccc21
inactive: [1] -6.1% | [2] -13.8% | [3] 10.1%

CN(Cc1ccccc1)Cc1ccccc1
inactive: [1] 8.4% | [2] -3.9% | [3] 14.7%

COc1cc(/C=C(/C#N)C(N)=O)ccc1O
inactive: [1] -1.7% | [2] -35% | [3] -54.9%

Cc1nc2c(Cl)cc(Cl)c(Cl)c2s1
inactive: [1] 9.65% | [2] 5.15% | [3] 51.1%

COc1ccc(-c2cc(=O)c3ccc(O)cc3o2)cc1
inactive: [1] 7.55% | [2] -13.3% | [3] 38%

CCCOC(=O)C(=O)C(C#N)c1ccccc1 (configuration not stated)
inactive: [1] 21.1% | [2] -0.35% | [3] 16.9%

C[n+]1ccc(/C=C\c2ccc3c(c2)OCO3)cc1
inactive: [1] -1.4% | [2] -26.9% | [3] 2.6%

C=CCCCCCCCCC(=O)Cl
inactive: [1] 33.9% | [2] 3.35% | [3] 11.1%

CCOC(=O)/C=C(\C)Nc1ccc(F)cc1
inactive: [1] -0.5% | [2] -17.6% | [3] 14.2%

OC1CCC2CN3CCc4c([nH]c5ccccc45)C3CC2C1 (configuration not stated)
inactive: [1] 23.6% | [2] -9.5% | [3] 27.8%

O=c1c(=O)n(CCO)n(CCO)c(=O)n1CCO
inactive: [1] -29.7% | [2] -28.9% | [3] -18.1%

Cn1c(=S)sc2ccc3ccccc3c21
inactive: [1] -17.4% | [2] -11.1% | [3] -25.9%

CC(C)c1nc(-c2ccccc2)c(-c2ccccc2)[nH]1
inactive: [1] 43.2% | [2] 13.1% | [3] 54.7%

COc1ccc(/C=N/N2C(=O)c3ccccc3C2=O)cc1OC
inactive: [1] 21% | [2] 1.2% | [3] 6.3%

O=C(O)/C=C/C(=O)Nc1cc(Cl)c(Cl)cc1Cl
inactive: [1] -11.3% | [2] -3.25% | [3] -10.9%

COC(CN(C)CC(OC)OC)OC
inactive: [1] -8.75% | [2] -20.9% | [3] -11.8%

CCOc1ccc(Br)cc1C=O
inactive: [1] 54.2% | [2] 17.4% | [3] 45.1%

CCCCCCCCCCCCOc1ccc(C)cc1
inactive: [1] 5.45% | [2] -25% | [3] 5.3%

NC(CCC(=O)OCc1ccccc1)C(=O)OCc1ccccc1 (configuration not stated)
inactive: [1] -0.95% | [2] -14.3% | [3] 9.25%

N/C(Cc1ccc(N)cc1)=N\O
inactive: [1] -17.4% | [2] -13.6% | [3] -13.8%

CCCCCCCCCCCC(=O)CCCCC
inactive: [1] -29.5% | [2] -17.1% | [3] -29.4%

CCCN(CCC)CCC(=O)OCC
inactive: [1] -18.2% | [2] -29.2% | [3] -10.9%

COc1ccc(-c2cc(=O)c3c(C)cc(O)cc3o2)cc1
inactive: [1] -9.4% | [2] -16.1% | [3] 37.9%

COc1ccc(/C=C/C(=O)c2ccc(Cl)cc2)c(OC)c1
inactive: [1] 20.5% | [2] -11.9% | [3] 8.75%

C[N+](C)(C)CN1C(=O)c2ccccc2C1=O
inactive: [1] -11.9% | [2] -29.2% | [3] -4.8%

O=C1c2ccccc2C(=O)N1/N=C/c1cc(Br)ccc1O
inactive: [1] 22.2% | [2] -4.35% | [3] 10.4%

COc1ccc(CNc2ccccn2)cc1
inactive: [1] 10.9% | [2] 13.5% | [3] 40.2%

Clc1nc(Oc2ccccc2)nc(-c2cn(-c3ccccc3)c3ccccc23)n1
inactive: [1] 2.05% | [2] -12.6% | [3] -6.35%

OCCN(CCO)C(CO)(CO)CO
inactive: [1] 0.7% | [2] -12.8% | [3] 24.8%

O=[N+]([O-])c1cccc(S(=O)(=O)OCCOc2ccccc2)c1
inactive: [1] 30.7% | [2] 4.15% | [3] 17.6%

CC1=NN(c2ccccc2)C(=O)C1C(=O)c1ccccc1 (configuration not stated)
inactive: [1] 22.2% | [2] -3.65% | [3] 14%

C(=C/c1ccc(/C=C/c2ccccc2)cc1)/c1ccccc1
inactive: [1] -22.1% | [2] -13.9% | [3] -26.8%

CCCCOc1cc(C(=O)NCCN(CC)CC)c2ccccc2n1
inactive: [1] -2.1% | [2] -9.6% | [3] 1.9%

NC(Cc1ccccc1)C(=O)NCC(=O)NCC(=O)O (stereo not drawn) (H-[ξF]-Gly-Gly-OH)
inactive: [1] 13% | [2] -1.35% | [3] 4.55%

O=C(CCCCCCCCCCBr)OCc1ccccc1
inactive: [1] -34.2% | [2] -40% | [3] 5.9%

COc1ccc(CCN2C(=O)CSC2=S)cc1OC
inactive: [1] -14% | [2] -17.4% | [3] -2.6%

CC(=O)c1cccc(OCc2ccccc2)c1
inactive: [1] 6.4% | [2] 2.75% | [3] 8.4%

O=C(/C(=N/N=C\c1ccc([N+](=O)[O-])cc1)c1ccccc1)c1ccccc1
inactive: [1] -10.6% | [2] -18.4% | [3] -1.25%

CCOC(=O)CCc1ccc(O)c(O)c1
inactive: [1] 4.9% | [2] 1.85% | [3] 15.6%

Nc1ccc(I)cc1Cl
inactive: [1] 15.8% | [2] 4.5% | [3] 24.4%

N#CC1(c2ccc(Cl)cc2)CCCC1
inactive: [1] -15.3% | [2] -44% | [3] -14.8%

O=[N+]([O-])c1cccc(C=Nc2cccc(C(F)(F)F)c2)c1
inactive: [1] 6.95% | [2] 4.35% | [3] -12.2%

CC(=O)CCN(Cc1ccccc1)Cc1ccccc1
inactive: [1] 1.7% | [2] -1.95% | [3] 22.4%

CCOC(=O)NC(C)(C)CN(C(=O)OCC)c1ccccc1
inactive: [1] -31.4% | [2] -39.6% | [3] -10.7%

C[Si]1(C)N[Si](C)(C)N[Si](C)(C)N1
inactive: [1] 13.2% | [2] -19.6% | [3] 2.3%

Cc1ccc(S(=O)(=O)NCN2C(=O)c3ccccc3C2=O)cc1
inactive: [1] -3.75% | [2] -3.85% | [3] 1.55%

CCCCCCCCCCCCOc1ccccc1
inactive: [1] 6.15% | [2] -14.3% | [3] 7.6%

Cc1cc(C)cc(NC(=O)c2ccccc2N)c1
inactive: [1] -5.15% | [2] -27.9% | [3] -4.6%

C(=N\n1cnnc1)/c1ccc2c(c1)CCC2
inactive: [1] -21.6% | [2] -34.5% | [3] -20.4%

Cc1ccc(-c2nc3cc(Cl)ccc3c(=O)o2)cc1
inactive: [1] 14.6% | [2] -11.3% | [3] 6.3%

CCOc1ccc(N=c2ssc(SC)c2-c2ccccc2)cc1
inactive: [1] 3.4% | [2] -10.8% | [3] 20.5%

C[N+]12CCC34c5ccccc5NC3C3C(CC(=O)[O-])OCC=C(C1)C3CC42 (configuration not stated)
inactive: [1] -7.55% | [2] -45% | [3] -31%

Cc1cccc(-c2nc3cc(Cl)ccc3c(=O)o2)c1
inactive: [1] -10.8% | [2] -13.6% | [3] 6.6%

COc1cc2c(cc1O)C(Cc1ccc(OC)c(OC)c1)N(C)CC2 (configuration not stated)
inactive: [1] 4.25% | [2] 0.85% | [3] 2.35%

c1cc[n+](CCNCC[n+]2ccccc2)cc1
inactive: [1] 8.55% | [2] -7.75% | [3] 36.6%

O=Cc1ccc2c(c1Cl)C(=O)c1ccccc1C2=O
inactive: [1] 51% | [2] 43.2% | [3] 68.3%

CCOC(=O)C(C#N)C(C(C)=O)C(=O)OCC (configuration not stated)
inactive: [1] 9.15% | [2] -1.45% | [3] 31.4%

COc1ccc(-c2cc(=O)c3c(O)cccc3o2)cc1
inactive: [1] 2.65% | [2] -37.1% | [3] -1.35%

From PubChem BioAssay (NCI)
